Data: publication PMC5540273 (PLoS ONE, 2017)

Tests used:
Conditions in all cases: concentration: 1 μM,replicates: in singlicate; n = 1
SNARK = system: T1, SNARK
T1 construct: gene NUAK2

SNRK = system: SNRK
SRC = system: SRC
SRMS = system: SRMS
SRPK1 = system: SRPK1
SRPK2 = system: SRPK2
SRPK3 = system: SRPK3
STK16 = system: STK16
STK33 = system: STK33
STK35 = system: STK35
STK36 = system: STK36
STK39 = system: STK39
SYK = system: SYK
SgK110 = system: SgK110
TAK1 = system: T2, TAK1
T2 construct: gene MAP3K7

TAOK1 = system: TAOK1
TAOK2 = system: TAOK2
TAOK3 = system: TAOK3
TBK1 = system: TBK1
TEC = system: TEC
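Further: KINOMEscan kinase panel screen.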

Structure (SMILES)	%Inh (SNARK)	%Inh (SNRK)	%Inh (SRC)	%Inh (SRMS)	%Inh (SRPK1)	%Inh (SRPK2)	%Inh (SRPK3)	%Inh (STK16)	%Inh (STK33)	%Inh (STK35)	%Inh (STK36)	%Inh (STK39)	%Inh (SYK)	%Inh (SgK110)	%Inh (TAK1)	%Inh (TAOK1)	%Inh (TAOK2)	%Inh (TAOK3)	%Inh (TBK1)	%Inh (TEC)
O=C(NOCC1CC1)c1cc(Br)c(F)c(F)c1Nc1ccc(I)cc1Cl	0%	0%	2%	0%	0%	0%	0%	20%	0%	0%	0%	0%	13%	0%	0%	0%	27%	0%	5%	0%
COC(=O)c1cccc(NC(=O)NC2CCN(c3ccnc(Nc4cc(OC)c(OC)c(OC)c4)n3)C2)c1 (stereo not drawn) [GSK1379767]	21%	0%	19%	0%	35%	45%	4%	61%	0%	0%	0%	5%	34%	0%	12%	0%	0%	0%	32%	0%
CN(c1cccc(CNc2nc(Nc3ccc4c(c3)CC(=O)N4)ncc2C(F)(F)F)c1)S(C)(=O)=O	76%	0%	4%	0%	73%	0%	31%	90.2%	0%	8%	20%	0%	37%	0%	43%	0%	16%	0%	70%	0%
Cl.Nc1n[nH]c2cc(-c3ccccn3)ccc12 [GSK2189892]	18%	0%	0%	0%	0%	0%	0%	22%	0%	0%	0%	0%	7%	0%	2%	0%	0%	0%	6%	0%
OCCn1cc(-c2cnc3nnn(Cc4ccc5ncccc5c4)c3n2)cn1	0%	0%	0%	0%	0%	4%	0%	0%	0%	0%	0%	0%	0%	0%	12%	0%	0%	0%	0%	0%
CCOC(=O)N1CCC(n2cnc(-c3ccc(F)cc3)c2-c2ccnc(N)n2)CC1 [SB-219952]	0%	10%	0%	0%	9%	0%	28%	6%	0%	38%	47%	46%	13%	0%	42%	0%	3%	0%	16%	0%
NC(=O)Nc1sc(-c2ccc(F)cc2)cc1C(N)=O [GW789449]	75%	6%	55%	18%	81%	35%	90.6%	26%	0%	0%	0%	0%	32%	0%	75%	61%	41%	3%	41%	1%
CC(=O)c1c(-c2ccncc2)[nH]c(-c2ccncc2)c1C [GW493036]	0%	0%	0%	0%	24%	16%	0%	28%	0%	0%	10%	20%	24%	0%	19%	63%	0%	0%	0%	0%
COc1cc2nccc(Nc3ccc(Oc4ccccc4)cc3)c2cc1OC.Cl [GI261656]	0%	0%	47%	99.9%	31%	21%	0%	0%	0%	24%	0%	1%	0%	0%	0%	0%	0%	0%	13%	92.8%
Cn1ccc2ncnc(Oc3ccc(NC(=O)Nc4ccnc(C(F)(F)F)c4)c(Cl)c3)c21	0%	0%	13%	0%	49%	0%	0%	0%	0%	15%	0%	0%	0%	47%	2%	0%	0%	0%	0%	0%
CN(c1ccc2c(c1)nc(NCc1ccc(F)cc1)n2C)c1ccnc(Nc2ccc(CS(C)(=O)=O)cc2)n1.Cl [GW813244]	0%	0%	64%	56%	41%	0%	67%	46%	0%	15%	7%	0%	73%	8%	19%	0%	61%	3%	54%	25%
Cc1cccc2c(-c3ccncc3)c(-c3ccc(F)cc3)nn12.Cl [GW461487]	17%	0%	0%	0%	0%	0%	100%	4%	0%	0%	24%	12%	25%	0%	0%	1%	0%	5%	16%	0%
O=c1[nH]cc(-c2ccc(O)cc2)c2sc(-c3ccncc3)cc12 [GSK1033723]	8%	0%	0%	0%	21%	5%	0%	22%	0%	0%	26%	6%	26%	0%	11%	14%	0%	0%	19%	0%
COC(=O)c1cccc(NC(=O)NC2CCN(c3ccnc(NCc4ccc(F)cc4)n3)CC2)c1 [GSK1379860]	0%	0%	0%	0%	61%	0%	0%	0%	0%	0%	0%	0%	25%	0%	0%	0%	0%	0%	0%	15%
COc1cc2ncn(-c3cc(OCC4CCCCC4)c(C(N)=O)s3)c2cc1OC [GSK204559]	15%	0%	21%	0%	84%	0%	31%	4%	12%	30%	0%	7%	35%	0%	96.5%	0%	0%	0%	26%	13%
Cc1ccc(C(=O)Nc2ccc(Oc3ccc4nc(NC(=O)C5CC5)cn4c3)c(F)c2)c(=O)n1-c1ccccc1	0%	0%	11%	0%	0%	23%	25%	17%	24%	0%	3%	25%	59%	0%	0%	0%	0%	0%	44%	55%
CCCC(=O)Nc1n[nH]c2ncccc12 [SB-601436]	0%	0%	0%	4%	16%	0%	10%	3%	0%	0%	4%	0%	8%	0%	0%	2%	3%	0%	0%	0%
COc1cc2c(Nc3ccc(NC(=O)c4ccccc4)cc3)ncnc2cc1OCCCN1CCOCC1 [GSK301329]	7%	0%	20%	19%	0%	0%	2%	12%	41%	4%	0%	0%	7%	0%	0%	0%	0%	0%	0%	0%
C[C@@H]1CNc2c(sc3ccc4nc(-c5ccc(O)cc5)ccc4c23)C(=O)N1	85%	2%	0%	0%	0%	0%	24%	30%	78%	9%	5%	6%	0%	0%	44%	86%	0%	0%	8%	5%
Cn1ccc2ncnc(Oc3ccc(NC(=O)Nc4cc(C(C)(C)C)on4)c(Cl)c3)c21	0%	13%	44%	0%	80%	0%	0%	2%	64%	30%	0%	23%	0%	27%	81%	0%	0%	0%	28%	9%
Cn1ccc2ncnc(Oc3ccc(NC(=O)Nc4cnn(C(C)(C)C)c4)c(Cl)c3)c21	10%	0%	82%	0%	74%	11%	0%	16%	7%	0%	7%	0%	0%	38%	85%	0%	15%	0%	10%	0%
